According to the supplement of paper PMC12669032:
A number with no mark means an inactive call.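 Rule for the calls: active = AUC reduced over 20% with Padj below 0.05 in at least 2 of 3 replicates; inactive = otherwise.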

Key:
Assay in all cases: growth AUC relative to DMSO control (median of replicates) (fraction); higher = more growth (less inhibition), active = hit call of the paper
Details in all cases: 20 µM; 24 h
[1] = test system: Akkermansia muciniphila
Method in brief: (§1)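 Gut bacteria were grown singly in mGAM at 37 °C without oxygen, from OD600 0.05, alongside 20 µM compound in 1% DMSO, and OD600 was read each hour for 24 h. Area under the growth curve was normalised to the median of solvent-only wells per plate, or to row and column medians on the industrial chemical plate. The minimum OD was set to 0 beforehand, and the reported value is the median of three biological replicates grown on separate days.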

[2] = test system: Bacteroides caccae
Method in brief: as §1

[3] = test system: Bacteroides clarus
Method in brief: as §1

[4] = test system: Bacteroides dorei
Method in brief: as §1

[5] = test system: Bacteroides stercoris
Method in brief: as §1

[6] = test system: Bacteroides thetaiotaomicron
Method in brief: as §1

[7] = test system: Bacteroides uniformis
Method in brief: as §1

[8] = test system: Bifidobacterium longum subsp. longum
Method in brief: as §1

[9] = test system: Clostridium difficile
Method in brief: as §1

[10] = test system: Collinsella aerofaciens
Method in brief: as §1

[11] = test system: Coprococcus comes
Method in brief: as §1

[12] = test system: Escherichia coli ED1a
Method in brief: as §1

[13] = test system: Escherichia coli IAI1
Method in brief: as §1

[14] = test system: Eubacterium rectale
Method in brief: as §1

[15] = test system: Fusobacterium nucleatum subsp. animalis
Method in brief: as §1

[16] = test system: Lactobacillus gasseri
Method in brief: as §1

[17] = test system: Lactobacillus paracasei
Method in brief: as §1

[18] = test system: Odoribacter splanchnicus
Method in brief: as §1

[19] = test system: Parabacteroides distasonis
Method in brief: as §1

[20] = test system: Parabacteroides merdae
Method in brief: as §1

Row | Compound | growth AUC [1] | growth AUC [2] | growth AUC [3] | growth AUC [4] | growth AUC [5] | growth AUC [6] | growth AUC [7] | growth AUC [8] | growth AUC [9] | growth AUC [10] | growth AUC [11] | growth AUC [12] | growth AUC [13] | growth AUC [14] | growth AUC [15] | growth AUC [16] | growth AUC [17] | growth AUC [18] | growth AUC [19] | growth AUC [20]
1 | CCOC(=O)COc1cc(-c2nn(C)c(OC(F)F)c2Cl)c(F)cc1Cl | 0.977 | 0.974 | 0.986 | 0.99 | 0.965 | 1.01 | 1.04 | 1.03 | 1.02 | 1.04 | 0.979 | 0.995 | 0.971 | 1.13 | 1.12 | 0.996 | 1.01 | 1 | 1.02 | 1
2 | CC(CCl)OP(=O)(OC(C)CCl)OC(C)CCl (mixture of isomers) | 1.14 | 1 | 0.998 | 0.973 | 0.994 | 1 | 0.958 | 1.05 | 1.02 | 0.951 | 0.999 | 0.973 | 0.984 | 1.08 | 1.08 | 0.851 | 1.01 | 1.01 | 0.94 | 0.976
3 | CC1COC(Cn2cncn2)(c2ccc(Oc3ccc(Cl)cc3)cc2Cl)O1 (stereo not given) | 1.03 | 0.868 | 0.898 | 0.91 | 1.12 | 0.854 | 0.839 | 0.938 | 0.881 | 0.977 | 0.72 (active) | 0.979 | 1 | 0.723 (active) | 0.983 | 0.952 | 0.986 | 0.904 | 0.801 | 0.871
4 | CC(C)=CC1C(C(=O)OC(C#N)c2cccc(Oc3ccccc3)c2)C1(C)C (mixture of isomers) | 0.826 | 0.964 | 0.994 | 0.989 | 1.11 | 1.01 | 1.06 | 0.914 | 1 | 0.935 | 0.983 | 1 | 0.967 | 0.965 | 0.921 | 0.921 | 1.23 | 1.01 | 1 | 1
5 | Clc1ccc(C2(Cn3cncn3)OCCO2)c(Cl)c1 | 1.03 | 0.932 | 0.984 | 0.934 | 0.815 | 0.916 | 0.985 | 1.01 | 0.956 | 0.913 | 0.966 | 0.98 | 0.979 | 1.03 | 0.988 | 0.937 | 0.946 | 0.923 | 1.01 | 0.954
6 | O=C(NC(=O)c1c(F)cccc1F)Nc1ccc(OC(F)(F)C(F)OC(F)(F)F)c(Cl)c1 (stereo not given) | 0.979 | 0.991 | 1.01 | 1.03 | 0.982 | 0.974 | 0.997 | 1 | 0.985 | 0.971 | 1 | 1.05 | 1 | 0.99 | 0.986 | 1.49 | 0.958 | 0.983 | 1.02 | 0.997
7 | CCN(CC)C(=O)SCc1ccc(Cl)cc1 | 0.879 | 0.98 | 0.954 | 0.978 | 1.12 | 0.91 | 0.973 | 0.948 | 1.02 | 0.948 | 0.966 | 1.01 | 1.01 | 0.921 | 0.957 | 1.08 | 0.879 | 0.937 | 0.943 | 0.972
8 | CNC(=O)Oc1cccc2c1OC(C)(C)C2=O | 1.05 | 1.03 | 1.03 | 1.02 | 1.04 | 1.02 | 1.05 | 1.02 | 1.01 | 1.01 | 1.05 | 1.03 | 1.02 | 1.04 | 1.15 | 0.878 | 1.04 | 1.02 | 0.955 | 0.99
9 | COCC(=O)N(c1c(C)cccc1C)[C@H](C)C(=O)OC | 0.94 | 1 | 1.04 | 1.04 | 1.06 | 1 | 1.02 | 1.1 | 1.02 | 1.04 | 1.04 | 1.02 | 1.05 | 1.01 | 1.02 | 0.957 | 1 | 1.03 | 1.05 | 1.05
10 | O=C(NC(=O)c1c(F)cccc1F)Nc1ccc(Cl)c(Oc2ncc(C(F)(F)F)cc2Cl)c1 | 1.14 | 0.985 | 1.02 | 1.1 | 0.98 | 1.01 | 1.02 | 0.917 | 1.1 | 1.08 | 0.98 | 0.999 | 1.01 | 0.951 | 1.1 | 1.16 | 0.815 | 1.13 | 1.02 | 0.991
11 | CCC(C)(NC(=O)c1cc(Cl)c(C)c(Cl)c1)C(=O)CCl (stereo not given) | 0.877 | 0.949 | 0.895 | 0.967 | 0.86 | 0.908 | 0.861 | 0.953 | 0.496 (active) | 1 | 0.945 | 1.01 | 0.995 | 0.892 | 0.906 | 0.942 | 1.02 | 0.914 | 0.643 (active) | 0.907
12 | Cc1cc(Cl)ccc1O[C@H](C)C(=O)O | 1.04 | 0.841 | 1 | 0.982 | 1.15 | 0.991 | 0.958 | 1.01 | 0.972 | 0.968 | 1.01 | 1 | 0.98 | 1.06 | 1.08 | 0.873 | 0.979 | 1.1 | 0.961 | 0.956
13 | COC(=O)NCc1cc(/C(C)=N\OCc2cccc(C)n2)ccc1Cl | 1.07 | 0.936 | 0.984 | 0.949 | 0.939 | 0.995 | 0.902 | 1.03 | 0.968 | 0.969 | 1.05 | 0.979 | 0.995 | 1.08 | 0.934 | 0.893 | 0.969 | 1 | 0.772 | 0.947
14 | N#Cc1c[nH]cc1-c1cccc2c1OC(F)(F)O2 | 0.837 | 0.959 | 0.918 | 0.953 | 0.85 | 0.953 | 0.999 | 0.91 | 0.978 | 0.992 | 1.05 | 0.969 | 0.978 | 0.857 | 0.888 | 0.866 | 0.908 | 0.985 | 0.759 (active) | 0.88
15 | CCc1ccc(C(=O)NN(C(=O)c2cc(C)cc(C)c2)C(C)(C)C)cc1 | 0.924 | 1.03 | 0.993 | 0.987 | 0.875 | 0.976 | 0.955 | 0.911 | 0.965 | 1 | 0.987 | 1.01 | 0.999 | 0.937 | 0.882 | 0.98 | 1.04 | 0.926 | 1.03 | 0.945
16 | COP(=O)(OC)SCn1c(=O)oc2cc(Cl)cnc21 | 0.883 | 1.02 | 0.983 | 1.02 | 1.01 | 1.01 | 1.03 | 1.01 | 1 | 1.03 | 1.11 | 1.01 | 1 | 0.986 | 0.983 | 1.08 | 1.05 | 1 | 1.08 | 1
17 | CC(C)N(C)S(=O)(=O)NC(=O)c1cc(-n2c(=O)cc(C(F)(F)F)n(C)c2=O)c(F)cc1Cl | 0.916 | 1.02 | 0.989 | 1 | 1.09 | 0.951 | 0.94 | 1 | 0.976 | 1.04 | 1.03 | 1.02 | 1 | 1.01 | 0.98 | 1.02 | 1.04 | 0.99 | 1.08 | 1
18 | Fc1ccc(Oc2ccnc3cc(Cl)cc(Cl)c23)cc1 | 0.94 | 0.899 | 0.918 | 1.05 | 0.806 | 0.887 | 0.875 | 0.905 | 1.08 | 0.967 | 0.969 | 0.977 | 0.97 | 0.845 | 0.921 | 0.984 | 0.672 | 1 | 0.966 | 0.876
19 | CCN(CC)N=O | 1 | 1 | 1 | 1.04 | 1.04 | 1.01 | 1 | 1.05 | 1.02 | 0.991 | 1.01 | 1.01 | 1.04 | 0.996 | 0.998 | 1.04 | 0.981 | 0.979 | 1 | 1.01
20 | CCC(C)c1ccccc1OC(=O)NC (stereo not given) | 0.869 | 1.03 | 0.975 | 1.01 | 0.961 | 0.981 | 0.978 | 0.976 | 1 | 0.986 | 1.01 | 0.968 | 0.974 | 0.964 | 0.998 | 1.07 | 0.918 | 1.08 | 1.03 | 0.986
21 | O=C(NC(=O)c1c(F)cccc1F)Nc1ccc(Cl)cc1 | 1.14 | 1.01 | 0.996 | 0.998 | 0.974 | 0.997 | 1.01 | 0.954 | 1.01 | 0.955 | 0.97 | 0.993 | 1 | 1.01 | 0.987 | 0.93 | 0.965 | 0.985 | 1.07 | 0.99
22 | CC1(C)C(C=C(Cl)Cl)C1C(=O)OC(C#N)c1cccc(Oc2ccccc2)c1 (stereo not given) | 1.06 | 0.942 | 1.03 | 1.02 | 1.24 | 0.963 | 1.01 | 0.926 | 0.986 | 0.966 | 0.945 | 1.01 | 0.98 | 1.05 | 1.05 | 0.776 | 0.951 | 1.07 | 0.98 | 1.02
23 | CC(=O)O.NC(N)=NCCCCCCCCNCCCCCCCCN=C(N)N | 0.836 | 0.279 (active) | 0.442 (active) | 0.638 (active) | 0.186 (active) | 0.0333 (active) | 0.115 (active) | 0.136 (active) | 0.984 | 0.618 (active) | 0.64 (active) | 1 | 0.928 | 0.0294 (active) | 0.871 | 0.874 | 0.961 | 0.0478 (active) | 0.132 (active) | 0.0209 (active)
24 | C[C@@H]1C[C@@H]([C@H](O)CC2CC(=O)NC(=O)C2)C(=O)[C@@H](C)C1 | 1.15 | 1.02 | 1.02 | 0.98 | 1.05 | 1.04 | 0.999 | 1.02 | 1.05 | 0.989 | 1.03 | 1.01 | 1.02 | 0.992 | 1.12 | 0.936 | 1.06 | 1.02 | 0.985 | 1.03
25 | O=S(=O)(c1ccccc1)c1ccccc1 | 0.901 | 0.966 | 1.01 | 0.993 | 1.03 | 0.997 | 0.982 | 1.01 | 1.02 | 0.964 | 0.977 | 0.988 | 0.97 | 1.03 | 1 | 0.914 | 1.03 | 0.999 | 1.02 | 0.929
26 | Cc1ccccc1CO[C@@H]1C[C@@]2(C(C)C)CC[C@]1(C)O2 (mixture of isomers) | 1.08 | 0.955 | 0.967 | 0.977 | 1.02 | 1.01 | 0.997 | 1.03 | 1.04 | 1.01 | 1 | 1.02 | 0.961 | 1.14 | 1.02 | 0.96 | 1.01 | 1.04 | 0.887 | 1
27 | COC(=O)c1sccc1S(=O)(=O)NC(=O)Nc1nc(C)nc(OC)n1 | 1.13 | 0.932 | 0.994 | 0.875 | 0.961 | 0.924 | 1.03 | 1.09 | 0.944 | 0.898 | 0.962 | 0.97 | 0.967 | 1.14 | 0.975 | 0.859 | 1.03 | 1.01 | 0.969 | 0.973
